An excerpt weighted towards active compounds, which were near 9.6% of everything screened.
Cav3 T inh – blocks human Cav3.2 T-type calcium channel | 100,000 tested, 4% active | O95180 | Cav3.2-expressing cells, Fluo-4 calcium fluorescence FDSS; stronger effect = lower value | B-score at 10 µM;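 active = single-dose well whose peak fluorescence ratio is a statistical outlier from its plate by either plate-standardised score or position-corrected B-score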
PostGolgi ctrl – yeast control strain growth, post-Golgi counter-screen. 98,000 tested, 5% active. efflux-deficient yeast background strain, growth absorbance A615, 16 h. inhibition, % at 10 µM
PostGolgi yeast – growth inhibition of a yeast mutant, post-Golgi transport screen | post-Golgi transport phenotypic cell assay | AID 739 | inhibition, % at 10 µM | 98,000 tested, 0.9% active;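 also: yeast cells grown in 1536-well plates; yeast grown about 18 h at 30C before absorbance read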
DAT uptake mod – modulates human dopamine transporter uptake under cocaine; Q01959; LLC-PK1 hDAT cells, [14C]-dopamine uptake with cocaine IC80; actives deviate in either direction; B-score at 10 µM; 110,000 tested, 1.3% active;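 active = Z score or B-score, a plate-position-corrected score, falls beyond the plate's 99.7% confidence bounds, in either direction; inactive = both scores lie inside the 99.7% bounds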;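 also: scored against the spread of the other compound wells on the same plate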
PLAP act – human PLAP activation | activation fold at 20 µM | purified PLAP enzyme, luminescent substrate read-out; stronger effect = higher value | 96,000 tested, 1.2% active | P05187 | AID 696; in the data active = activation fold above about 2
Numbers without * were called inactive; . = not tested or not shown. Rule as the data show it, unless noted: active = inhibition above about 30%; inactive = the rest.

SMILES	Cav3 T inh	PostGolgi ctrl	PostGolgi yeast	DAT uptake mod	PLAP act
CCCCCn1c(=NC(=O)c2ccco2)c(C(=O)OCC)cc2c(=O)n3ccccc3nc21	.	33*	-4	.	1.2
O=[N+]([O-])c1ccc(C2CCCC/C2=N/OCc2ccc(F)cc2)c([N+](=O)[O-])c1 (stereo not given)	-5.4*	5	18	-0.82	0.7
Cc1cc(-c2nn3c(-c4ccccc4)nnc3s2)c2ccccc2n1	0.081	17	6	-0.56	1
O=C(NC(NC1CCS(=O)(=O)C1)C(=O)c1ccccc1)c1ccc(Cl)cc1 (stereo not given)	0.68	-4	-2	0.051	1.3
COc1ccc(OC)c(-n2nnnc2SCC(=O)Nc2ccc(C(=O)N3CCCCC3)cc2)c1	-1.1	13	-4	-0.0016	1.3
COc1ccccc1-c1nnc2sc(COc3ccc(Cl)cc3)nn12	-2.8*	35*	11	-0.084	1.3
COc1cccc(COc2ccc3c(C)c(Cc4ccccc4)c(=O)oc3c2)c1	-3.7*	.	.	-1.3	.
CCN(CC(=O)Nc1ccc(N2CCOCC2)cc1)Cc1nc2ccccc2c(=O)[nH]1	1.3	-16	9	-0.37	2.1*
NC(=O)c1sc2nc3c(c(-c4cccs4)c2c1N)CCCCC3	0.14	12	4	.	1
Clc1ccc(NCc2nnc3n2CCCCC3)cc1	-0.18	-4	2	-0.63	0.9
CCc1ccccc1NC(=O)N[C@@H](C)C(=O)OC	-0.96	1	-17	1.8	0.9
Fc1ccc(C2CC(c3ccco3)=NN2c2ccccc2)cc1 (stereo not given)	-0.83	11	5	-0.0027	0.9
COc1ccc(-c2nnn(CC(=O)N(CC(=O)NC3CCCC3)c3cccc(C)c3)n2)cc1OC	-1.5	2	5	2.8*	1.5
COc1ccc2[nH]c(C(=O)O)c(NS(=O)(=O)c3ccc(Cl)s3)c2c1	-1.1	4	7	0.0088	2.2*
NC(=O)CSc1nc(N)c2c3c(sc2n1)CCCCC3	1.4	31*	6	1.2	0.9
O=C(O)Cn1c(SCCOc2ccccc2F)nc2ccccc21	-5.3*	-1	31*	0.095	1.1
Cc1nn(Cc2c(F)c(F)c(F)c(F)c2F)c(C)c1NC(=O)c1ccc(COc2ccc(F)cc2)o1	-4.9*	28	10	-0.28	1
CN(C(=O)CSc1nnc2ccccn12)C1CCS(=O)(=O)C1 (stereo not given)	-0.041	19	-5	0.96	0.9
Cc1cc(C)cc(NS(=O)(=O)c2cnc(Cl)c(Cl)c2)c1	-5.6*	43*	2	-0.9	1.3
Cc1ccc(-n2ncc3c(NCc4ccc5c(c4)OCO5)ncnc32)c(C)c1	-3.1	38*	4	0.82	.
CCN(CCCNC(=O)C1CCC(=O)N1Cc1ccc(C)cc1)c1cccc(C)c1 (stereo not given)	-3.4*	5	6	-0.043	1.4
COc1ccc(CCC(C)NC2C3CC4CC(C3)CC2C4)cc1 (stereo not given)	.	13	-5	.	1.1
C=CCOc1ccc(C(=O)NC2CCCCC2)cc1	-0.4	9	19	-0.18	0.8
CC1N/C(=C\C(=O)c2ccccc2)N(O)C1(C)C (stereo not given)	0.26	5	-1	-0.97	1
CC(=O)N1CCN(CC(=O)Nc2c(Cl)cc(Cl)cc2Cl)CC1	0.11	9	4	0.45	1.5
SMILES	Cav3 T inh	PostGolgi ctrl	PostGolgi yeast	DAT uptake mod	PLAP act
CCCCN(CCCNc1ncnc2nc[nH]c12)c1ccccc1	-1.1	23	-5	1.1	1.6
CC(C)(C)N1C(=O)Cc2c1nc(N)c1c(N)nc(N3CCCCC3CO)c(C#N)c21 (stereo not given)	-0.024	-13	3	-4.2*	1.3
CCOc1ccc(C2/C(=C(/O)c3ccc(OC)cc3)C(=O)C(=O)N2c2cc(C)on2)cc1OC (stereo not given)	-0.6	-2	4	3.6*	1.5
COCCNC(=O)CSc1nc2ccccc2c2nc(C)nn12	0.66	6	-11	0.72	1
COc1cc2ccccc2cc1-c1nnc(COc2ccccc2)o1	0.76	3	-15	-1.4	1.1
O=C1c2ccccc2NC(c2ccc(Cl)cc2Cl)N1Cc1ccccc1 (stereo not given)	-5.3*	36*	12	0.35	1.1
CN(C)C=Nc1ncc2c3ccccc3n(CCN(C)C)c2c1C#N	1.7	25	-10	2.9*	1.5
C/C(=C/Cc1c(O)cc2oc(C)cc(=O)c2c1O)COC1OC(CO)C(O)C(O)C1O (stereo not given)	-0.14	.	.	0.26	.
Cc1ccc2c(c1)[nH]c1c(=O)n(Cc3ccccn3)cnc12	-0.21	8	-1	0.0035	0.8
Cc1cccc(-n2nnnc2SCC(=O)c2cc(C)n(CC3CCCO3)c2C)c1 (stereo not given)	-5.4*	-2	-7	0.32	1.4
O=c1c2ccc(Cl)cc2nc(-c2cccc(C(F)(F)F)c2)n1O	-5.9*	-5	-1	-0.033	1
Cc1oc(-c2ccc(Cl)cc2)nc1CN1CCC(C(=O)NCCCN2CCCC2=O)CC1	0.25	19	-5	-0.55	1.6
Cc1c(NC(=O)C(C)Sc2nc3ccccc3c(=O)n2CCO)c(=O)n(-c2ccccc2)n1C (stereo not given)	-0.14	-6	-6	-0.38	1.9
CCN1C(=O)N(c2cccc3ccccc23)C(C)=CC1(C)C	-5.7*	5	-23	0.066	1.1
CCCc1cc(=O)oc2cc(C)cc(O)c12	-1.5	19	-10	-0.99	1
Cc1nn(-c2c(Cl)cc(Cl)cc2Cl)c(=O)c2ccccc12	-5*	17	-11	0.3	0.9
O=C(Cc1ccccc1)NCC(=O)OCC(=O)c1ccc(OC(=O)c2ccccc2)cc1	-0.11	-1	3	-0.76	1
CCOc1ccc2nc(NC(=O)CN3CCC(n4nnc5cc(C(F)(F)F)ccc54)CC3)sc2c1	-0.43	35*	-1	-0.39	1
COc1ccc2nc(SCC(=O)N3CCCCCC3)c(C#N)cc2c1	-0.77	32*	-13	0.34	1.2
CC(C)c1nnc(NC(=O)CCC(=O)Nc2ccc(F)cc2)s1	-0.099	-8	-1	-0.35	1
O=[N+]([O-])c1ccc(N2CCC(=NOCc3ccc(Cl)cc3)CC2)cc1	-5.7*	9	19	-0.2	0.8
Cc1c(Nc2nc3ccccc3nc2N2CCN(c3ccccc3)CC2)c(=O)n(-c2ccccc2)n1C	-2.5	34*	2	1.5	1.9
Cn1c(SCc2nc3ccccc3[nH]2)nnc1-c1cccnc1	0.4	6	23	-2	1
CCOCCN1CCN(c2c(CC)c(C)nc3cc(-c4cc(OC)cc(OC)c4)nn23)CC1	.	.	.	2*	.
Cc1ccc(SCCNC(=O)/C=C/c2ccccc2Cl)cc1	-2.8*	4	-2	0.21	1.1
Cc1cc(NC(=O)CSc2nnnn2Cc2ccccc2)no1	0.49	3	-1	-0.77	.
Cc1ccnc(NC(=O)CCC(=O)N(CC(=O)NC2CCCCC2)c2ccc3c(c2)OCO3)c1	-4.5*	.	.	-0.71	1.3
C[C@]12C(=O)N(c3ccc(Cl)cc3)C(=O)N1[C@@H]1c3ccccc3OC[C@@H]1[C@H]2c1ccccc1	-1.4	.	.	0.55	.
O=S(=O)(NCc1ccccc1)c1ccc(S(=O)(=O)N(Cc2ccccn2)Cc2ccco2)cc1	0.14	11	2	0.45	0.8

Screening results as filed in PubChem BioAssay.
